High-throughput results deposited in PubChem by National Center for Advancing Translational Sciences (NCATS).
Pf growth 48h – inhibits P. falciparum growth in the first generation, 48 h; Potency, µM (highest dose often 28.7 µM), inactives show at the top dose activity change, negative = inhibition, actives largely listed as inhibitors; P. falciparum luciferase growth in erythrocytes, 48 h; 5.9% of 310,000 active; AID 504832; note: potency is the fitted concentration of half-maximal effect; % is set by controls: 0 for no effect and ±100 for the full control effect
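Cell-based growth assay: transgenic P. falciparum expressing firefly luciferase, cultured in red cells within RPMI 1640 containing 0.5% w/v Albumax, 24 mM bicarbonate and gentamycin. A drop in luciferase activity indicates inhibition.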
Shiga inhibitor – inhibitors of Shiga toxin in Vero cells | Vero cells, Shiga toxin protein synthesis inhibition reporter | inhibition, % at 38.7 µM | AID 2315 | 9.2% of 290,000 active; in the data active = inhibition mostly above about 28%, no sharp cut-off; inactive = mostly below about 43%; note: 0% is about no effect
NS1 inh – influenza NS1 inhibition; Potency, µM (series often up to 46.1 µM), without a hit: at the top dose activity, positive = more growth; 0.4% of 270,000 active; AID 2326; calls by dose curve; note: potency is the fitted concentration of half-maximal effect; actives are rising curves; nearly all actives have a fitted effect of over 50% in size
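A cell-based growth assay was used: compounds that relieve NS1-induced slow growth of budding yeast raise OD600. Assay medium was yeast nitrogen base with ammonium sulphate and -URA supplement, pH 6.0, with 2% galactose.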
Cycloheximide cs – counter-screen for Shiga toxin inhibitors: cycloheximide protein synthesis inhibition | cell reporter, cycloheximide protein synthesis inhibition counterscreen | max response, % | 12% of 300,000 active; in the data active = max response mostly above about 13%, no sharp cut-off; inactive = mostly below about 14%; note: read at 38.3 µM for the half of the compounds with a filed dose; 0% is about no effect
Pf growth 96h – inhibits malaria parasite growth, 96 h. 6.9% of 320,000 active. AID 504834. P. falciparum luciferase reporter growth, 96 h. Potency, µM (titrated, usually from 28.7 µM), for the others: at the top dose activity change, negative = inhibition, hits mostly inhibitors; note: potency is the fitted concentration of half-maximal effect; % is set by controls: 0 for no effect and ±100 for the full control effect
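Two-generation exposure (96 h) targets delayed-death phenotype. Reporter parasites carrying integrated firefly luciferase, in red cells at 2% hematocrit and 0.05% parasitemia final, kept at 37 C, 5% CO2; luminescence loss indicates inhibition.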
* hit, by the source's call; ? = inconclusive; . = not tested or not shown; [ ] = dose if it differs, or a comment. In the library only some 21% were active in any assay of this set; here they are far more common. Unless noted, calls come from the whole dose curve; as a rule, active = well fitted inhibition curve with a large enough effect; inconclusive = small, poorly fitted or top-dose-only effect, or another doubt; inactive = no such curve, though single readings can be large or run the other way.

SMILES	Pf growth 48h	Shiga inhibitor	NS1 inh	Cycloheximide cs	Pf growth 96h
CCOC(=O)C1C(c2cc(OC)c(O)c(OC)c2)NC(=S)NC1(O)C(F)(F)F (configuration not stated)	-6%	-7	4%	0	-2%
Cc1cccc(C(=O)NC2=NCCS2)c1	146%	56*	-1%	35*	29%
CN1C2C=C3C(C#N)=C(N)C(C#N)(C#N)[C@@H](c4cccc(F)c4)[C@@H]3C1CC2 (some centres not stated)	?	43	11%	-3	0.66µM*
Oc1ccc(-c2csc(-c3cccnc3)n2)cc1O	117%	61*	-8%	54*	40%
CCOC(=O)c1[nH]c(C)c(C(=O)NC2CCCCC2)c1C	.	-8	-7%	-1	9.3µM*
CCOc1cc(/C=N/N2CCN(Cc3ccccc3)CC2)ccc1O	-15%	-23	?	-2	97%
COc1cccc(NC(=O)COC(=O)c2ccccc2SCC(=O)N2CCCC2)c1	-14%	.	.	.	33%
COc1ccc(C2=NN(C(=O)CSc3ncccn3)C(c3cccc(OC)c3OC)C2)cc1 (configuration not stated)	?	7	.	-1	?
COC(=O)c1ccccc1NC(=O)/C=C/c1ccco1	?	53*	-13%	38*	-24%
CC(=O)N1CCN(c2ccc(NC(=O)c3cccc(Cl)c3)cc2)CC1	98%	73*	-13%	31*	0%
CC(C)Cc1nnc(NC(=O)CSc2nc(O)c(Cc3ccccc3)c(=O)[nH]2)s1	-6%[5.75 µM]	-11	.	-2	39%
CC(=O)N1CCc2cc(S(=O)(=O)NC(CC(C)C)C(=O)N3CCCC3)ccc21 (configuration not stated)	11%	-6	4%	1	12µM*
COc1ccc(C(=O)COC(=O)c2ccccc2O)c(OC)c1	347%	.	.	.	280%
CCOc1ccc(CCNC(=O)C2CC(C)=CCC2C(=O)O)cc1OCC (configuration not stated)	2%	-5	3%	-2	?
CCOC(=O)c1c(C)nn(-c2ccc(NC(=O)CSCC(=O)O)cc2)c1C	10%	-5	-4%	-1	9%
CCOc1cc2c3c(c1)C1(Nc4ccccc4S1)C(=O)N3C(C)(C)CC2C (configuration not stated)	.	6	-60%	2	?
CC(C)(C)NC(=S)NCc1ccco1	?	-33	20%	-5	?
COc1ccc(OC)c(C2=NO[C@@](CC(=O)O)(C(=O)Nc3ccc4c(c3)OCCO4)C2)c1	12%	77*	-1%	65*	20%
Cc1cccc2sc(NC(=O)CCNS(=O)(=O)c3cccs3)nc12	-23%	-6	-6%	1	-19%
CCOC(=O)c1cnc2ccc(OC)cc2c1NCCN1CCOCC1	?	34	-2%	7	?
CCC(C)(C)C1CCC2(CC1)NC(=O)N(CC(=O)N(C)CC(=O)Nc1ccccc1C(F)(F)F)C2=O (configuration not stated)	3%	53*	-10%	58*	?
Cc1cccc(NC(=O)CSc2nnc(C)c(C)n2)c1	12%	-1	8%	3	-1%
CCOC(=O)C1CCN(S(=O)(=O)c2cccc(-c3cn4cccc(C)c4n3)c2)CC1	-6%	-15	-64%	2	-6%
O=C(NCc1ccco1)Nc1ccccc1Cl	53%	74*	-6%	18*	.
OC(COCC1COc2ccccc2O1)CN1CCN(c2ccccc2F)CC1 (configuration not stated)	31%	-12	-16%	15	7.4µM*
SMILES	Pf growth 48h	Shiga inhibitor	NS1 inh	Cycloheximide cs	Pf growth 96h
CCN(CC)C(=O)C1CCC(CNS(=O)(=O)c2cccc3cccnc23)CC1 (configuration not stated)	-2%	18	-10%	7	15µM*
COc1ccc(-c2cc(=O)oc3cc(OCc4nn[nH]n4)ccc23)cc1	37%	-2	-16%	-1	4.7µM*
O=C(NCCC1=CCCCC1)c1ccc([N+](=O)[O-])cc1	126%	131*	-13%	75*	-2%
O=C(NCc1ccco1)c1nc2c(nnn2Cc2ccccc2Cl)c(=O)[nH]1	9.3µM*	-10	11%	-5	0%
NC(=O)c1ccccc1NC(=O)CN1CCCCCC1	124%	19	10%	11	?
COc1ccc(C(=O)NCC(=O)OCc2ccccc2F)cc1	9%	0	-5%	11	10%
CCn1c(=O)c(C(=O)Nc2ccccc2F)c(O)c2ccccc21	-6%	43	-10%	9.1*	?
CC1CCN(CC(O)COC2CCC(C(C)(C)C)CC2)CC1 (configuration not stated)	?	19	-45%	5	-16%
CC(C)n1cnc2cc(NCc3ccccc3O)ccc21	33%	86*	-1%	52*	28%
Cc1ccccc1Cn1c(C)nc2ccc([N+](=O)[O-])cc2c1=O	-9%	-16	-16%	-3	?
Cc1ccc(COn2nnc3ccc(S(=O)(=O)N4CCOCC4)cc32)cc1	-12%	.	.	.	?
N#CC1=C(N)Oc2cc(O)ccc2C1c1cccs1 (configuration not stated)	.	-10	2%	3	.
Cc1ccc(SCc2cn3c(C)cc(C)nc3n2)cc1	11%	70*	-4%	23*	-6%
Cc1cc(C)n2cc(CSc3ccc(Cl)cc3)nc2n1	30%	49*	3%	27*	-4%
COc1ccccc1CC(=O)N(Cc1ccccc1)c1ccc(C)cc1	?	15	-27%	12	9.3µM*
COc1ccc(-c2csc(NC(=S)NC(=O)c3ccc(S(=O)(=O)N(C)C)cc3)n2)cc1OC	13µM*	5	13%	3	?
CCN(CC(=O)Nc1ccc2c(c1)CCC2)Cc1nc2ccccc2c(=O)[nH]1	-16%	55*	-26%	9	-24%
CCOC(=O)c1cnc2ccc(C)cc2c1Sc1ccccc1	?	62*	15%	34*	?
CCOC(=O)c1c(C)[nH]c(C(=O)CC(=O)OC)c1C	16%	41	-1%	10	16%
Cc1cc(C(C)c2ccccc2)c(O)c(CN2CCOCC2)c1C (configuration not stated)	1.9µM*	18	-41%	9	8%
CCC(C)/C(C)=N/NC(=O)c1ccc(CSc2nc3ccccc3s2)cc1 (configuration not stated)	22%	34	?	20*	-3%
Cc1ccc(NC(=O)CN(C)C(=O)COc2c(Cl)cc(Cl)c3ccc(C)nc23)cc1	4.1µM*	-13	10%	-3	1.7µM*
O=S(=O)(c1ccccc1)c1nc(-c2cccc(Cl)c2)oc1N1CCOCC1	0%	-13	4%	3	?
COC(=O)[C@H]1[C@H]2C[C@@H]3c4[nH]c5cc(OC)ccc5c4CCN3C[C@H]2C[C@@H](OC(=O)c2cc(OC)c(OC)c(OC)c2)[C@@H]1OC	1.5µM*	.	?	.	1.7µM*
COc1ccc(-c2cc3c(=O)n(CC(=O)NCc4ccc(F)cc4)ncn3n2)cc1	142%	16*	-1%	11*	7%
COc1ccc(CNC(=O)Cn2cccc2C(=O)c2ccccc2)cc1	34%	40*	5%	34*	7%
CCOC(=O)N1CCN(C(=O)c2cn(C)c3ccc(S(=O)(=O)N4CCC(C)CC4)cc3c2=O)CC1	?	-7	.	-4	-10%
COc1ccc2[nH]c3c4c(ccc3c2c1)C(=O)C=CC4=O	?	89*	-26%	38*	?
